Compound activity (PubChem)
APE1 inh: APE1 (human) endonuclease inhibition; P27695; recombinant APE1, TAMRA/BHQ-2 abasic DNA cleavage fluorescence; Potency, µM (highest dose often 65.8 µM), for the others: top-dose activity change, negative = inhibition, usual class: inhibitors; 0.35% of 350,000 active; AID 2517;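 also: plate controls were vehicle for no effect and reference inhibitor for full effect; nearly all actives have a fitted effect of over 55% in size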
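APE1 at 0.75 nM preincubated 15 min at room temperature with compound. Reaction then started with 50 nM double-stranded THF-abasic substrate labelled with TAMRA/BHQ-2, and 525/598 nm fluorescence read kinetically. Activity taken as third-minus-first read difference, normalized to DMSO and NSC13755 controls.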
Pol eta inh: inhibitors of human DNA polymerase eta; recombinant Pol eta, fluorescent DNA replication assay; 1.2% of 390,000 active; Potency, µM (titrated, usually from 114 µM), for the others: top-dose activity change, negative = inhibition, actives largely listed as inhibitors; AID 588591; also: % is scaled to controls: 0 for no effect and ±100 for the full control effect
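Pol eta (10 nM) was preincubated with compounds for 15 min at room temperature, after which fluorescent replication substrate (50 nM final) was added to start the reaction. Fluorescence was read kinetically at 0 and 10 min.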
Pol iota inh: blocks human DNA polymerase iota activity. Q9UNA4. Pol iota fluorescent replication assay, 10 min. Potency, µM (series often up to 115 µM), for inactives: at the highest dose activity, negative = inhibition, most hits filed as inhibitors. 1% of 390,000 active
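Pol iota at 10 nM preincubated 15 min with compounds at room temperature; reaction started with fluorescent substrate, 50 nM final. Fluorescence read kinetically at 0 and 10 min; buffer-only wells as negative control.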
L3MBTL1 inh: blocks human L3MBTL1. Potency, µM (titrated, usually from 57.1 µM), for inactives: top-dose activity, negative = inhibition, hits mostly inhibitors. 0.66% of 230,000 active. AlphaScreen L3MBTL1–H3K9me1 peptide binding. Q9Y468; also: % is scaled to controls: 0 for no effect and ±100 for the full control effect; nearly all actives have a fitted effect of over 60% in size
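AlphaScreen assay: L3MBTL1 (50 nM final) was preincubated 30 min at room temperature with biotinylated H3(1-15)K9me1 peptide (75 nM final), then 30 min with library compounds; streptavidin donor and nickel chelate acceptor beads (10 ug/mL final) added, 30 min dark.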
POLK inh: DNA polymerase kappa (human) inhibition. Q9UBT6. purified Pol kappa, fluorescent DNA synthesis assay, 10 min. Potency, µM (series often up to 107 µM), for the others: at the highest dose activity, negative = inhibition, most hits filed as inhibitors. 0.53% of 400,000 active; also: % is scaled to controls: 0 for no effect and ±100 for the full control effect
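50 nM final substrate added after 15 min RT preincubation of 10 nM Pol kappa with compound; fluorescence read at 0 and 10 min.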
Pol beta inh: inhibitors of human DNA polymerase beta. P06746. Pol beta primer extension/strand displacement, fluorescence kinetic. Potency, µM (series often up to 114 µM), inactives show top-dose activity change, negative = inhibition, most hits filed as inhibitors. 1.3% of 340,000 active. AID 485314; also: % is scaled to controls: 0 for no effect and ±100 for the full control effect
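Values derive from four-parameter Hill fits of normalized kinetic data: reads at 0 and 10 min following addition of 50 nM substrate to 10 nM Pol beta preincubated 15 min with compound.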
Starred values were filed as active, the others as inactive; ? = inconclusive; . = no result shown; ! = not confirmed by another sample; [ ] = dose if it differs, or a comment. Rows were chosen to be rich in hits. Some 2.5% of all compounds tested hit in one or more screens of this group. Calls follow the shape of the dose curve; as a rule, active = well fitted curve in the direction sought with a large enough effect; inconclusive = small, poorly fitted or top-dose-only effect, or another doubt; inactive = no such curve, though single readings can be large; an effect the other way counts as inactive or inconclusive. Potency is read from the fitted curve at half-maximal effect.

SMILES | APE1 inh | Pol eta inh | Pol iota inh | L3MBTL1 inh | POLK inh | Pol beta inh
CCN(CC)c1ccc(/C=C/c2cc(Cl)nc3ccccc23)cc1 | . | . | 7% | . | -14% | .
CCN(CC)S(=O)(=O)c1cc(C(=O)O)ccc1Cl | -6% | -5% | 6% | . | -8% | 2%
Cc1cc(C)cc(-n2ccn(Cc3ccccc3C)c(=O)c2=O)c1 | . | -16% | 22% | . | -3% | 17%
C/C(=N/NC(=O)c1cccc(Br)c1)C1CC2CCC1C2 (configuration not stated) | -15% | -14% | -1% | . | 13% | 4%
CCOC(=O)C1=C(COC(=O)c2ccc(Br)c(S(=O)(=O)N3CCOCC3)c2)NC(=O)NC1C (configuration not stated) | . | -23% | ? | . | -23% | .
CC(=O)Nc1cc(NC(C)=O)cc(C(=O)N2CCCC3CCCCC32)c1 (configuration not stated) | 17µM* | 22µM* | 14µM* | . | 79µM* | ?
O=C(COc1ccccc1C(=O)Nc1ccccc1)Nc1ccc2ccccc2c1 | . | . | ? | . | -5% | .
NS(=O)(=O)c1cccc(NC(=O)CSc2nnc3n2CCCCC3)c1 | 29% | -7% | 6% | -10% | -10% | .
CN(C)c1ccc(/C=C/c2ccc3ccccc3[n+]2C)cc1 | -2% | ? | 40µM*! | -9% | 50µM* | 18µM*
CC1(C)[C@@H](O)CC[C@]2(C)[C@H]3C(=O)C=C4[C@@H]5C[C@@](C)(C(=O)O)CC[C@]5(C)CC[C@@]4(C)[C@]3(C)CC[C@@H]12 | -7% | -17% | 13% | 2% | 34µM*! | 11%
Cc1ccc2c(c1)c1c(c(=O)n(-c3cccc(Cl)c3)c(=O)n1CC(=O)c1ccc(Cl)cc1)n2C | . | -14% | 79µM* | . | 1% | 17%
Cc1cc(NC(=O)CSc2sc3c(O)cc(=O)[nH]c3c2C#N)ccc1Br | 65% | 28µM* | 56µM* | . | ? | ?
O=C(COC(=O)c1ccc2ncsc2c1)Nc1ncc(Cl)cc1Cl | 2% | 8.9µM* | ? | ? | -6% | 0%
CC(C)(C)NS(=O)(=O)c1cccc(-c2nnc(SCC(=O)Nc3ccc(C(=O)O)cc3)n2-c2ccc(F)cc2)c1 | 51% | . | . | . | . | .
COc1ccc(-c2nc3ccccc3nc2-c2ccc(OC)cc2)cc1 | 19% | -24% | 36% | 59% | -5% | -9%
COc1ccccc1CNC(=O)Cc1c(C)c2c(cc(C)c3c(C)coc32)oc1=O | . | -12% | 7% | . | -6% | 3%
CCCc1cc2c(n1Cc1ccc(OC)cc1)C(C)C1CN(C(=O)c3ccccc3)C(C)(C(=O)OC)C21 (configuration not stated) | -3% | . | . | . | . | .
CC1=CC(C)(C)NC(=S)N1c1cccc2cc(S(=O)(=O)O)ccc12 | ? | 13µM* | ? | ? | -18% | 50µM*
CCC1=NN2C(=N)/C(=C\c3cccn3-c3ccc(C)cc3C)C(=O)N=C2S1 | -9% | 50µM* | ? | -22% | -26% | 40µM*
O=C(CSc1ccsc1[N+](=O)[O-])NCCc1ccccc1 | -7% | 2% | -14% | . | -3% | ?
C(=C\c1ccco1)/c1ccc2ccccc2n1 | ? | -21% | ? | 14µM* | ? | 10µM*
CN(C)C(CNC(=O)CCOc1ccccc1)c1ccco1 (configuration not stated) | 29% | ? | 32µM* | -25% | 79µM* | ?
COc1c2c(c(CCC(=O)O)c3c1C=CC(C)(C)O3)OC(C)(C)C=C2 | . | 18µM* | ? | . | -29% | .
CCOc1c(OC(C)=O)ccc(/C=C2\N=C(SCC)SC2=O)c1[N+](=O)[O-] | 0% | -14% | 7% | -8% | -4% | -5%
CCCCCCN(C(=O)CCCCCN1C(=O)NC(c2ccccc2)C(C(=O)OCc2ccccc2)=C1C)C(C(=O)NCCCC)c1ccc(OCC(=O)OC)c(C(=O)OC)c1 (configuration not stated) | 11% | . | . | . | . | 7%
